Measurements reported in PubChem BioAssay (NCATS).
Inconclusive results are not listed. Activity calls are given as the source filed them. Calls come from the whole dose curve; as a rule, active = well fitted curve in the direction sought with a large enough effect; inconclusive = small, poorly fitted or top-dose-only effect, or another doubt; inactive = no such curve, though single readings can be large; an effect the other way counts as inactive or inconclusive.

Legend:
[1] = Quantitative High-Throughput drug screen in 47 multiple myeloma cell lines against the NCATS MIPE library collection: KMS26_JCRB cell viability assay (AID 1918975); note: nearly all actives have a fitted effect of over 45% in size;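 for viability (% of DMSO): 100% = DMSO-treated wells and 0% = wells with media only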
Procedure, shortened: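 Inhibition of cell viability is measured here. Each line was plated at 500 cells per well, treated with MIPE 4.0 drugs, kept 48 hours at 37C, then assayed for ATP content by CellTiter-Glo luminescence.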

[2] = Quantitative High-Throughput drug screen in 47 multiple myeloma cell lines against the NCATS MIPE library collection: MMM1_PLB cell viability assay (AID 1918976); note: nearly all actives have a fitted effect of over 35% in size
Procedure, shortened: (§1)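 qHTS format: cells plated (500/well), pin-dosed with MIPE 4.0 compounds, kept 48 h at 37 °C. Readout was CellTiter-Glo luminescence, median RLU.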

[3] = Quantitative High-Throughput drug screen in 47 multiple myeloma cell lines against the NCATS MIPE library collection: MOLP8_DSMZ cell viability assay (AID 1918977); note: nearly all actives have a fitted effect of over 45% in size
Procedure, shortened: as §1

[4] = Quantitative High-Throughput drug screen in 47 multiple myeloma cell lines against the NCATS MIPE library collection: NCIH929_DSMZ cell viability assay (AID 1918978); note: nearly all actives have a fitted effect of over 35% in size
Procedure, shortened: as §1

[5] = Quantitative High-Throughput drug screen in 47 multiple myeloma cell lines against the NCATS MIPE library collection: OCIMY1_PLB cell viability assay (AID 1918979); note: nearly all actives have a fitted effect of over 35% in size;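 for viability: 100% = DMSO-only wells and 0% = cell-free media-only wells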
Procedure, shortened: as §1

[6] = Quantitative High-Throughput drug screen in 47 multiple myeloma cell lines against the NCATS MIPE library collection: MM1S_ATCC cell viability assay (AID 1918980); note: nearly all actives have a fitted effect of over 45% in size
Procedure, shortened: as §1

[7] = Quantitative High-Throughput drug screen in 47 multiple myeloma cell lines against the NCATS MIPE library collection: MM1R_ATCC cell viability assay (AID 1918981); note: nearly all actives have a fitted effect of over 35% in size
Procedure, shortened: as §1

[8] = Quantitative High-Throughput drug screen in 47 multiple myeloma cell lines against the NCATS MIPE library collection: LP1_DSMZ cell viability assay (AID 1918982); note: nearly all actives have a fitted effect of over 35% in size
Procedure, shortened: as §1

[9] = Quantitative High-Throughput drug screen in 47 multiple myeloma cell lines against the NCATS MIPE library collection: KMS28PE_JCRB cell viability assay (AID 1918983); note: nearly all actives have a fitted effect of over 35% in size
Procedure, shortened: as §1

[10] = Quantitative High-Throughput drug screen in 47 multiple myeloma cell lines against the NCATS MIPE library collection: OCIMY5_PLB cell viability assay (AID 1918988); note: nearly all actives have a fitted effect of over 65% in size
Procedure, shortened: as §1

[11] = Quantitative High-Throughput drug screen in 47 multiple myeloma cell lines against the NCATS MIPE library collection: OPM1_PLB cell viability assay (AID 1918989); note: nearly all actives have a fitted effect of over 40% in size
Procedure, shortened: as §1

[12] = Quantitative High-Throughput drug screen in 47 multiple myeloma cell lines against the NCATS MIPE library collection: U266_ATCC cell viability assay (AID 1919864); note: nearly all actives have a fitted effect of over 35% in size
Procedure, shortened: as §1

[13] = Quantitative High-Throughput drug screen in 47 multiple myeloma cell lines against the NCATS MIPE library collection: XG1_PLB cell viability assay (AID 1919866); note: nearly all actives have a fitted effect of over 35% in size
Procedure, shortened: as §1

[14] = Quantitative High-Throughput drug screen in 47 multiple myeloma cell lines against the NCATS MIPE library collection: KMS34_JCRB cell viability assay (AID 1918985); note: nearly all actives have a fitted effect of over 40% in size
Procedure, shortened: as §1

[15] = Quantitative High-Throughput drug screen in 47 multiple myeloma cell lines against the NCATS MIPE library collection: SKMM1_PLB cell viability assay (AID 1919863); details: SKMM1 myeloma viability, CellTiter-Glo ATP, 48 h; viability: stronger effect = lower value; note: nearly all actives have a fitted effect of over 35% in size
Procedure, shortened: as §1

[16] = Quantitative High-Throughput drug screen in 47 multiple myeloma cell lines against the NCATS MIPE library collection: XG6_PLB cell viability assay (AID 1919865); note: nearly all actives have a fitted effect of over 40% in size
Procedure, shortened: as §1

[17] = Quantitative High-Throughput drug screen in 47 multiple myeloma cell lines against the NCATS MIPE library collection: OCIMY7_PLB cell viability assay (AID 1918987); details: OCI-MY7 myeloma viability, CellTiter-Glo ATP, 48 h; viability (% of DMSO): at 45.8 µM (top of the series); note: nearly all actives have a fitted effect of over 65% in size
Procedure, shortened: as §1

[18] = Quantitative High-Throughput drug screen in 47 multiple myeloma cell lines against the NCATS MIPE library collection: VP6_DJ cell viability assay (AID 1919867); note: nearly all actives have a fitted effect of over 40% in size
Procedure, shortened: as §1

[19] = Quantitative High-Throughput drug screen in 47 multiple myeloma cell lines against the NCATS MIPE library collection: L363_DSMZ cell viability assay (AID 1918984); note: nearly all actives have a fitted effect of over 40% in size
Procedure, shortened: as §1
Potency is the fitted concentration of half-maximal effect.

CN(C)c1cc(NC(=O)CNC(C)(C)C)c(O)c2c1C[C@@H]1C[C@H]3[C@H](N(C)C)C(=O)C(C(N)=O)=C(O)[C@@]3(O)C(=O)C1=C2O
inactive: Potency [1] | Potency [4] | Potency [5] | Potency [6] | Potency [8] | Potency [9] | Potency [10] | Potency [11] | Potency [12] | Potency [13]
active: Potency [2] 14.8 µM | Potency [3] 9.35 µM | Potency [7] 18.7 µM

CCOc1ccc(Nc2nc(-c3c(C)nc4ccccn34)cs2)cc1
inactive: Potency [16] | Potency [13]
active: Potency [1] 0.332 µM | Potency [2] 20.9 µM | Potency [4] 0.0526 µM | Potency [7] 0.0059 µM | Potency [14] 0.0033 µM | Potency [10] 0.0026 µM | Potency [11] 0.0066 µM | Potency [15] 0.264 µM

COc1cc(Nc2ncc(F)c(Nc3ccc4c(n3)NC(=O)C(C)(C)O4)n2)cc(OC)c1OC
active: Potency [1] 9.35 µM | Potency [2] 1.48 µM | Potency [3] 7.43 µM | Potency [5] 1.66 µM | Potency [7] 6.62 µM | Potency [9] 0.833 µM | Potency [14] 4.69 µM | Potency [10] 6.62 µM | Potency [11] 1.87 µM | Potency [16] 1.66 µM
inactive: Potency [6] | Potency [12]

O=C(Nc1ccccc1-c1cn2c(CN3CCNCC3)csc2n1)c1cnc2ccccc2n1
active: Potency [1] 9.35 µM | Potency [2] 10.5 µM | Potency [3] 9.35 µM | Potency [4] 7.43 µM | Potency [5] 16.6 µM | Potency [6] 23.5 µM | Potency [7] 20.9 µM | Potency [8] 23.5 µM | Potency [17] 9.35 µM | Potency [10] 8.33 µM | Potency [11] 8.33 µM | Potency [15] 4.69 µM | Potency [12] 11.8 µM | Potency [16] 9.35 µM | Potency [13] 7.43 µM | Potency [18] 9.35 µM

Cc1c(O)cccc1C(=O)N[C@@H](CSc1ccccc1)[C@H](O)CN1C[C@H]2CCCC[C@@H]2C[C@@H]1C(=O)NC(C)(C)C
active: Potency [1] 29.6 µM | Potency [2] 20.9 µM | Potency [3] 16.6 µM | Potency [4] 23.5 µM | Potency [5] 20.9 µM | Potency [6] 20.9 µM | Potency [7] 18.7 µM | Potency [8] 20.9 µM | Potency [9] 20.9 µM | Potency [19] 20.9 µM | Potency [14] 18.7 µM | Potency [17] 14.8 µM | Potency [10] 23.5 µM | Potency [11] 18.7 µM | Potency [15] 20.9 µM | Potency [12] 18.7 µM | Potency [16] 29.6 µM | Potency [13] 23.5 µM | Potency [18] 18.7 µM

CC[C@@]1(O)C[C@H](O[C@H]2C[C@H](N(C)C)[C@H](O[C@H]3C[C@H](O)[C@H](O[C@H]4CCC(=O)[C@H](C)O4)[C@H](C)O3)[C@H](C)O2)c2c(cc3c(c2O)C(=O)c2c(O)cccc2C3=O)[C@@H]1C(=O)OC
active: Potency [1] 0.743 µM | Potency [2] 0.296 µM | Potency [3] 0.296 µM | Potency [4] 0.264 µM | Potency [5] 1.66 µM | Potency [6] 0.187 µM | Potency [7] 0.209 µM | Potency [8] 1.05 µM | Potency [14] 2.09 µM | Potency [17] 0.372 µM | Potency [10] 0.0935 µM | Potency [11] 0.833 µM | Potency [15] 0.833 µM | Potency [12] 0.418 µM | Potency [16] 0.296 µM | Potency [13] 0.132 µM | Potency [18] 0.59 µM

CC(C)(C)c1cc(C(=O)O)c(NC(=O)Nc2ccc3[nH]ncc3c2)s1
inactive: Potency [1] | Potency [2] | Potency [7] | Potency [8] | Potency [14] | Potency [16] | Potency [13]
active: Potency [6] 16.6 µM

CCOC1OC(=O)C[C@H]1NC(=O)[C@@H]1CCCN1C(=O)[C@@H](NC(=O)c1ccc(N)c(Cl)c1)C(C)(C)C (stereo partly specified)
inactive: Potency [1] | Potency [3] | Potency [4] | Potency [5] | Potency [7] | Potency [8] | Potency [14] | Potency [10] | Potency [11] | viability [15] 129% | Potency [16] | Potency [13]
active: Potency [6] 26.4 µM | viability (% of DMSO) [17] 164%

CC(C)(Cc1ccc2ccccc2c1)NC[C@@H](O)COc1cccc(Cl)c1C#N
active: Potency [6] 16.6 µM | Potency [11] 6.62 µM
inactive: Potency [1] | Potency [4] | Potency [5] | Potency [8] | Potency [9] | Potency [14] | viability [15] 126% | Potency [12] | Potency [16] | Potency [13]

Nc1ncnc2c1ncn2[C@@H]1O[C@H](CO)C[C@@H]1O
inactive: Potency [1] | Potency [5] | Potency [7] | Potency [19] | Potency [11] | Potency [16] | Potency [13]
active: Potency [2] 1.32 µM | Potency [15] 18.7 µM | Potency [12] 26.4 µM

OC[C@H]1O[C@@H](Oc2cc(O)cc(C=Cc3ccc(O)cc3)c2)[C@H](O)[C@@H](O)[C@H]1O
active: Potency [10] 9.35 µM
inactive: Potency [1] | Potency [3] | Potency [7] | Potency [14] | Potency [12]

CC(=O)Oc1cc2c(s1)CCN(C(C(=O)C1CC1)c1ccccc1F)C2 (stereo unspecified)
active: Potency [1] 2.96 µM | Potency [2] 1.48 µM | Potency [6] 0.833 µM | Potency [19] 0.935 µM | Potency [17] 0.935 µM | Potency [10] 0.833 µM | Potency [12] 8.33 µM | Potency [16] 2.64 µM | Potency [18] 1.32 µM
